According to the OligoGym collection:
Note: reference of the scale not given here.

Each sequence was assayed against MRPS24 (assay: pooled miR-30 sensor sort-seq; sequence = guide strand). Conditions: shRNA.
TTTGTAAAAGTAGGACAGCAAA showed a sensor-assay potency score (higher = more potent) of -1.45. TGTGCAGCGACAGCCAGCCTTT showed a sensor-assay potency score (higher = more potent) of -0.931. TAGGTCACCGGCTTGTCCCCCT showed a sensor-assay potency score (higher = more potent) of 0.167. With AAGGAAAACATCCTCCACCGTT the sensor-assay potency score (higher = more potent) was -0.646. TACCCCACATGAACTTGCGAAG gave a sensor-assay potency score (higher = more potent) of -1.43. TAGGACAGCAAAGTTTCACTGT gave a sensor-assay potency score (higher = more potent) of 0.628. TACTTGTGTGGAGACAACTGCC gave a sensor-assay potency score (higher = more potent) of -0.594. Sequence TTGTGTGGAGACAACTGCCTCA has a sensor-assay potency score (higher = more potent) of -0.151. For TTGGAGGTGGAGTCGCACAGGA, the sensor-assay potency score (higher = more potent) was -0.602. In the case of TTCACTGTAGCCCACGAGGAAG, the sensor-assay potency score (higher = more potent) is reported as -1.08. Work on TAAAACCAGCTGGTCAGCCAGG yielded a sensor-assay potency score (higher = more potent) of -1.47. In the case of TAAAAGTAGGACAGCAAAGTTT, the sensor-assay potency score (higher = more potent) is reported as -1.12.

These sequences were tested against MRS2 in the same assay as above. Conditions: shRNA.
Sequence TAATATCTGTTTCTAACTCTGA has a sensor-assay potency score (higher = more potent) of -0.212. TAGCAACTCTTCCTCATCCAAG was tested, and the sensor-assay potency score (higher = more potent) was -1. For TAATATCAGAAGACACTCTGGA, the sensor-assay potency score (higher = more potent) was 0.725. TACACAGAGCTCTTCTAGCAAC showed a sensor-assay potency score (higher = more potent) of -1.3. Sequence TTTGTCACAGTAAATACTGGGG has a sensor-assay potency score (higher = more potent) of 0.152. Sequence TTAATATCTGTTTCTAACTCTG has a sensor-assay potency score (higher = more potent) of 0.197. In the case of TAAACCGGTGCACTTCACCTGC, the sensor-assay potency score (higher = more potent) is reported as -0.316. In the case of TTGATACACAGAGCTCTTCTAG, the sensor-assay potency score (higher = more potent) is reported as -0.709. Work on TGTGATACTCATTACATGCTGA yielded a sensor-assay potency score (higher = more potent) of 0.129. In the case of TGAATCATCAATCAGCACCCTA, the sensor-assay potency score (higher = more potent) is reported as -0.284. TTCCATGCTTCTATCTGCCAGA gave a sensor-assay potency score (higher = more potent) of -0.489.

The sequences below were run against MST4 in the same assay as above. Conditions: shRNA.
Work on TATTTTGTTACATATGAGCTGT yielded a sensor-assay potency score (higher = more potent) of -0.0518. Sequence TTTGTGAACAGTTCTTCTGGAT has a sensor-assay potency score (higher = more potent) of 0.425. In the case of TAATATTTGACAATTACTCAGA, the sensor-assay potency score (higher = more potent) is reported as -0.142. TTCAACATTACCAAACACCTAT showed a sensor-assay potency score (higher = more potent) of -0.0444. TAGTTTAATAGCTTCTTCCAAA showed a sensor-assay potency score (higher = more potent) of -1.19. TATAGGACAATTTATTACCATG was tested, and the sensor-assay potency score (higher = more potent) was -1.23. TATCATAGACAAACAACTCAGG was tested, and the sensor-assay potency score (higher = more potent) was -0.251. TTGCTTTAAATTTCTAACCATG showed a sensor-assay potency score (higher = more potent) of -1.11. TTTAATAGCAACGACTTGCTGG gave a sensor-assay potency score (higher = more potent) of 0.885. TAAACTGTAATTGTGTTTCAGT showed a sensor-assay potency score (higher = more potent) of 0.0353. Work on TTATCATAGACAAACAACTCAG yielded a sensor-assay potency score (higher = more potent) of -0.749. Work on TAAAATTGCCTCTTCTACCTAA yielded a sensor-assay potency score (higher = more potent) of 0.733.

These sequences were tested against MTDH in the same assay as above. Conditions: shRNA.
Sequence TTAGAAGTGAAGCTCTTTCTTC has a sensor-assay potency score (higher = more potent) of -0.219. TTCTTCTGTTCCTCGCTCCGGA showed a sensor-assay potency score (higher = more potent) of -0.0167. TTCTCGGACAGTTTCTTCCGGT gave a sensor-assay potency score (higher = more potent) of -0.0604. With TAGTTGAATCCAATGAACCAGA the sensor-assay potency score (higher = more potent) was -0.602. TAAATTAAGATCGTTCTTGTTC gave a sensor-assay potency score (higher = more potent) of 0.14.
